The structures appear in SMILES notation. Results filed as inconclusive are left out. Entries that show only a call come without a potency. Activity calls are given as the source filed them. Calls come from the whole dose curve; as a rule, active = well fitted cell-killing curve with a large enough effect; inconclusive = small, poorly fitted or top-dose-only effect, or effect the other way; inactive = flat fitted curve, though single readings scatter.
Potency is the fitted concentration of half-maximal effect.

This test relates to SKOV3. The test is described as follows: Primary qHTS to identify gynecologic anti-cancer compounds using libraries of approved drugs and bioactive compounds (AID 1345084). Note: nearly all actives have a fitted effect of over 55% in size. To be noted: Gynecologic cancer cell panel viability, ATPlite luminescence, 48 h; series mostly up to 57.5 µM. The method in brief:
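48 h compound exposure at 37 C, 5% CO2; five-point qHTS. ATPlite luminescence readout of cell ATP.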
`CC(=O)c1c(C)cc2cccc(O)c2c1O[C@@H]1O[C@H](CO)[C@@H](O)[C@H](O)[C@H]1O`: the Potency result was “inactive”.
For the compound `C/C=C(\C)C(=O)O[C@H]1C=CC(=O)O[C@H]1/C=C/[C@@H](O)[C@H](C)O`, the Potency result is “inactive”.
Under `OC(c1ccc(-c2ccc(CN3CCN(Cc4ccncc4)CC3)cc2)c(F)c1)(C(F)(F)F)C(F)(F)F` stands “inactive”; under `CC1CC(=O)C2=C(C1)C1OC1C1(O)C2C(=O)c2cccc(O)c2C1O` (configuration not stated), “inactive”; under `CCn1nc(C2CCN(C(=O)CCO)CC2)nc1-c1cnc(N)c(-c2nnc(C(C)(C)C)o2)n1`, 1780 nM (active).
The figure for `COC1CC(=O)C23C(=O)NC(Cc4c[nH]c5ccccc45)C2C(C)C2(C)OC2C3/C=C/CC(C)CC1O` (configuration not stated) is 8910 nM (active).
With `C=C1C(=O)O[C@@H]2[C@H]3C(C)=CC(=O)C3=C(C)[C@@H](OC(=O)/C(C)=C\C)[C@H](O)[C@@H]12`, the Potency result was “inactive”.
The entry for `C=C1CC2OC(=O)C(COC)C2C(OC(=O)/C(C)=C\C)CC2(C)OC1=CC2=O` (configuration not stated) is “inactive”; for `CC(=O)O[C@@H]1[C@@H](OC(C)=O)[C@H](C)O[C@@H](O[C@H]2[C@@H]3C=CO[C@@H](O[C@@H]4O[C@H](CO)[C@@H](O)[C@H](O)[C@H]4O)[C@@H]3[C@@]3(CO)O[C@@H]23)[C@@H]1OC(=O)/C=C/c1ccccc1` it is “inactive”; for `O=C(NCCCn1ccnc1)c1cc(-c2ccco2)on1` it is “inactive”.
Under `COc1ccc(C(=O)O[C@H]2C=COC=C3C=C4C(=O)N(C)C(=S)C(=O)N4[C@@H]32)cc1Oc1cc(C=O)ccc1O` stands “inactive”.
As to `C=C(C)Cn1c(SCC(=O)c2cccs2)nc2sc3c(c2c1=O)CCCC3`, the Potency result is “inactive”.
Under `C=C1C(=O)O[C@@H]2/C=C(\C)CC/C=C(\C)CC[C@@H]12` stands “inactive”.
Under `O=C(Nc1ccc(-n2nc(C(F)(F)F)cc2C(F)(F)F)cc1)c1ccncc1F` stands “inactive”; under `CCNC(=O)C#Cc1ccc2c(C(=Nc3ccc(CN(C)C)cc3)c3ccccc3)c(O)[nH]c2c1`, 1410 nM (active); under `C=C1CCC2[C@](C)(CCC[C@@]2(C)C=O)[C@H]1CC/C(C)=C/CO` (some centres not stated), “inactive”.
The entry for `CC(C)CCCCC(=O)N[C@@H](CO)C(=O)N[C@@H](CC(C)C)C(=O)[C@@]1(CO)CO1` is “inactive”.
